Results from PubChem BioAssay AID1117358 (Southern Research Institute, 2015).
The whole screen tested about 2,300 compounds, of which about 160 (7%) were called active. No rule for the calls is given here. A selection follows. Results with a measured potency or affinity are listed apart.

Test: Vero cell cytotoxicity, dose response, cytotoxicity control for Vif-APOBEC3G degradation inhibitor project, Vero cells (AID 1117358)
Conditions: CellTiter-Glo ATP luminescence, 72 h; series mostly up to 40 µM

| Compound | outcome |
| --- | --- |
| CC(C(=O)N1CCOCC1)(c1ccccc1)c1ccccc1 | inactive |
| COc1ccc(C(C)(C)C)cc1NC(=O)C1C2C=CC(C2)C1C(=O)O (stereo not drawn) | inactive |
| CC1CCCC(NC(=O)Cn2cc3c(n2)CCCCC3)C1C (stereo not drawn) | inactive |
| CCOC(=O)N1CCN(CC(=O)c2ccc3c(c2)CCN3C(C)=O)CC1 | inactive |
| CCOc1ccc2[nH]c(=O)c(CN(Cc3nnnn3Cc3ccco3)C3CCCCC3)cc2c1 | inactive |
| CCOC(=O)c1ccc(NC(=O)CSCc2ccco2)cc1 | inactive |
| Cc1cc(C)n(CC(O)CN2c3ccccc3Sc3ccccc32)n1 (stereo not drawn) | inactive |
| CCOc1cc(Cl)c(S(=O)(=O)NCc2ccccn2)cc1Cl | inactive |
| COC(=O)COc1ccc(S(=O)(=O)NCc2ccco2)cc1Cl | inactive |
| O=C(Cn1ncc2c(=O)oc3ccccc3c21)N1CCCc2ccccc21 | inactive |
| CCC(C)NS(=O)(=O)c1ccc(S(=O)(=O)N(CC(=O)Nc2ccccc2)CC2CCCO2)cc1 (stereo not drawn) | inactive |
| Cc1cccc(C)c1NC(=O)COC(=O)c1cc(-c2cccnc2)nc2ccccc12 | inactive |
| CCOC(=O)CC1Sc2ccccc2NC1=O (stereo not drawn) | inactive |
| COc1cc(O)oc1C=Nc1ccccc1 | inactive |
| Cc1ccc(S(=O)(=O)N=Nc2c(O)[nH]c3ccccc23)cc1 | inactive |
| CCOC(=O)C1=C(CSc2nc(C)ccc2C#N)OC(N)=C(C#N)C1c1cccc(OC)c1OC (stereo not drawn) | inactive |
| Cc1nc(NC(=O)CN2CCOCC2)sc1-c1ccccc1 | inactive |
| O=C(O)CC(C(=O)O)N1C(=O)/C(=C/c2ccc(-c3nc4ccccc4s3)o2)SC1=S (stereo not drawn) | inactive |
| O=C1CC(c2ccco2)CC(O)=C1C=Nc1ccc(Br)cc1 (stereo not drawn) | inactive |
| COc1ccc(OCC(=O)O/N=C(\N)Cc2ccc(Cl)cc2)cc1 | inactive |
| CCC(=O)Nc1nc2ccc(NC(C)=O)cc2s1 | inactive |
| CCOC(=O)N1CCC(NC(=O)c2cc3c(C)nc4ccccc4c3o2)CC1 | inactive |
| CCOC(=O)C1CCN(C(=O)c2ccc(OC)cc2OC)CC1 | inactive |

| Compound | outcome |
| --- | --- |
| COc1ccc(NC(=O)Nc2cccs2)cc1OC | inactive |
| CCOC(=O)Nc1nnc(-c2ccccc2OC)s1 | inactive |
| C=CCOC(=O)CN1C(=O)c2ccccc2C1=O | inactive |
| COc1ccc(OC)c(NC(=O)CSc2nnc(CCCO)n2-c2ccccc2)c1 | inactive |
| CCn1c(SCC(=O)n2c(C)c(C)c3ccccc32)nnc1-c1ccco1 | inactive |
| CCOc1ccccc1CNC(=O)Cn1c(=O)oc2ccccc21 | inactive |
| COc1ccccc1N1CCN(C(=O)c2cc(-c3cccs3)on2)CC1 | inactive |
| Cc1ccccc1CS(=O)(=O)Cc1ccc(C(=O)N2CCOCC2)o1 | inactive |
| COc1ccc(OC)c(NC(=O)NCc2ccc(F)cc2)c1 | inactive |
| CCOc1cc(C)nc(NCCc2ccc(OC)c(OC)c2)n1 | inactive |
| O=C1c2ccccc2C(=O)N1CCc1csc(-c2ccc(F)cc2)n1 | inactive |
| COc1ccc(Oc2nc(C)cc(C)c2C#N)cc1 | inactive |
| Cc1cc(-c2cc(-c3ccc(Cl)cc3)nc(N)c2C#N)co1 | inactive |
| O=[N+]([O-])c1cc(/C=N\Nc2nccs2)ccc1O | inactive |
| CC(OC(=O)c1cccs1)C(=O)NCc1ccco1 (stereo not drawn) | inactive |
| CCc1nc(SCC(=O)Nc2ccc(C(=O)O)cc2)n[nH]1 | inactive |
| CCc1cccc(NC(=O)Cn2ncn3c(cc4ccccc43)c2=O)c1 | inactive |
| COCCNC(=O)COc1ccc(Br)cc1Cl | inactive |
| CSc1cccc(NC(=O)CN(c2cc(C)ccc2C)S(C)(=O)=O)c1 | inactive |
| Cn1c(CN2CCOCC2)nc2cc(NC(=O)c3ccc(F)cc3)ccc21 | inactive |
| N#Cc1nc(-c2ccco2)oc1N1CCN(c2ccccc2)CC1 | inactive |
| CCC(C)(C)n1nnnc1C(c1cc2cc(C)ccc2[nH]c1=O)N1CCCc2ccccc21 (stereo not drawn) | inactive |
| O=C(OCc1ccc(Cl)cc1)c1cnccn1 | inactive |

| Compound | outcome |
| --- | --- |
| O=C(CSc1nccn1Cc1ccccc1)Nc1nccs1 | inactive |
| Cc1ccc(NC(=O)CCC(=O)NNC(=O)COc2cccc3ccccc23)c(C)c1 | inactive |
| CS(=O)(=O)N(CC(=O)NCc1ccc2c(c1)OCO2)Cc1ccccc1 | inactive |
| O=C(O)Cc1ccc(C(=O)c2ccccc2)s1 | inactive |
| Oc1ccc(/C=N/NC2=NCCCCC2)c(O)c1 | inactive |
| Cc1ccc(C)n1Cc1ccc(C(=O)O)cc1 | inactive |
| CC(=O)C1CCN(Cc2ccccc2)CC1 | inactive |
| Cn1cccc1C(=O)NC(=O)COC(=O)CC12CC3CC(CC(Br)(C3)C1)C2 | inactive |
| O=C(COC(=O)c1cc(-c2ccco2)nc2ccccc12)NCc1ccc2c(c1)OCO2 | inactive |
| Cc1nc(C(=O)N(C)C)nn1-c1cc(Cl)cc(Cl)c1 | inactive |
| CCOC(=O)c1ccc(-n2ncc(C(=O)OCC)c2N)cc1 | inactive |
| Cc1ccc(S(=O)(=O)N2CCC(C(=O)Nc3nnc(-c4ccco4)s3)CC2)cc1 | inactive |
| CCN(CC)c1ccc(/C=N/n2c(C)cc(C)cc2=O)cc1 | inactive |
| CCOc1ccc(Br)cc1/C=N/O | inactive |
| CCOc1ccc(N(CC(=O)NC2CCCCC2)S(=O)(=O)c2c(C)noc2C)cc1 | inactive |
| Cc1onc(-c2ccccc2)c1C(=O)N1CCCc2ccccc21 | inactive |
| C=CCn1c(SCC(=O)c2cc(C)n(C(C)COC)c2C)nc2sc(C)c(C)c2c1=O (stereo not drawn) | inactive |
| CCOC(=O)c1ccc(NS(=O)(=O)c2ccc3c(c2)oc(=O)n3C)cc1 | inactive |
| Cc1nnc(-c2cnn(-c3ccccc3)c2N)n1Cc1cccc(C(F)(F)F)c1 | inactive |
| C/C(=C1\SC(N2CCOCC2)=NC1=O)c1ccccc1 | inactive |
| Cc1noc(C)c1C(=O)N1CCN(c2ncccn2)CC1 | inactive |
| COc1ccc(NS(=O)(=O)c2cccc(Cl)c2Cl)cc1S(=O)(=O)N1CCCCC1 | inactive |
| CCC(=O)N1CCN(c2ccccc2NC(=O)c2cccc(C)c2)CC1 | inactive |

| Compound | outcome |
| --- | --- |
| O=C(NCc1ccc(Cl)cc1)c1ccccc1Oc1ccccc1 | inactive |
| COC(=O)c1cccc(NC(=O)c2cccc(OC)c2)c1 | inactive |
| CCC(=O)NNc1ncnc2ccccc12 | inactive |
| COc1cc2c(cc1NC(=O)COC(=O)Cn1cnc3ccccc31)oc1ccccc12 | inactive |
| CCOC(=O)N1CCC(Nc2c(-c3ccc(C)cc3)c(=O)c2=O)CC1 | inactive |
| Cc1cccc(CCNC(=O)CCc2nc(-c3ccccc3F)no2)c1 | inactive |
| O=C(N/N=C/C=C\c1ccco1)c1cccnc1 | inactive |
| Cc1cc(C)nc(N(C#N)CN2C(=O)c3ccccc3S2(=O)=O)n1 | inactive |
| COC(=O)CSc1nnc(CNC(=O)c2cccs2)n1-c1cc(OC)ccc1OC | inactive |
| COc1ccc(OC)c(-c2cc(C(=O)NCc3cccs3)no2)c1 | inactive |
| c1ccc2c(c1)ccc1nnc(SCc3ccc4c(c3)OCO4)n12 | inactive |
| CCOC(=O)NC1(NC2CCCCC2)Oc2ccccc2O1 | inactive |
| CC(C)(C)NC(=O)C1N(c2cccnc2)C(=O)C2C(C(=O)Nc3ccccc3F)C3(C)C=CC21O3 (stereo not drawn) | inactive |
| O=C(CN1CCN(S(=O)(=O)c2ccc(Cl)cc2)CC1)Nc1ccc2c(c1)OCCO2 | inactive |
| O=S(=O)(c1ccc(Cl)s1)N1CCN(Cc2ccccc2)CC1 | inactive |
| CCC(C)(C)C1CCc2c(sc(NC(=O)c3ccoc3C)c2C(N)=O)C1 (stereo not drawn) | inactive |
| O=C(CSc1nnc(-c2cccnc2)n1Cc1ccco1)c1ccc(Br)cc1 | inactive |
| Cc1c(C(=O)Nc2ccc(Cl)cc2)c2ccccn2c1CCc1ccncc1 | inactive |
| O=C(O)CCC(=O)NNC(=O)CCC(=O)NCc1ccccc1 | inactive |
| C/C(=C/C(=O)NCc1ccccc1)C(=O)O | inactive |
| Cc1cc(F)ccc1S(=O)(=O)Nc1ccccc1C(=O)Nc1ccc2[nH]c(=O)[nH]c2c1 | inactive |
| COC(=O)c1ccccc1NC(=O)C1CCCC1 | inactive |
| Cc1ccc(Cc2cnc(NC(=O)/C(C#N)=C/c3ccc(-c4ccc([N+](=O)[O-])cc4)o3)s2)cc1 | inactive |

| Compound | outcome |
| --- | --- |
| COc1ccc(NC(=O)/C(C#N)=C\c2cc(C)n(-c3ccc(Oc4ccc([N+](=O)[O-])cn4)cc3)c2C)cc1 | inactive |
| O=C(NCc1ccc(F)cc1)c1c(O)c2cccc3c2n(c1=O)CCC3 | inactive |
| CCSC1=C(C#N)C(c2cccs2)C(C(=O)OC)=C(C)N1 (stereo not drawn) | inactive |
| CCn1c(=O)c(C(=O)NCc2ccccn2)c(O)c2ccccc21 | inactive |
| CCOC(=O)c1c(O)c2ccccc2n(-c2ccccc2)c1=O | inactive |
| Cc1ccc2cc3c(NC(=O)c4cccnc4)nn(C)c3nc2c1 | inactive |
| CN(C)C(CNC(=O)c1cccnc1Sc1ccccc1)c1ccco1 (stereo not drawn) | inactive |
| O=C(c1cnn2c(C(F)F)cc(C3CC3)nc12)N1CCc2ccccc2C1 | inactive |
| O=C(NC1CCCC1)c1ccc(CNc2c(N3CCOCC3)c(=O)c2=O)cc1 | inactive |
| Cc1cc(C(=O)CN2C(=O)c3ccccc3S2(=O)=O)c(C)n1CC1CCCO1 (stereo not drawn) | inactive |
| CN(C)[C@H]1N(C(=O)c2ccc(Br)cc2)N=C2c3ccccc3S(=O)(=O)N21 | inactive |
| Cc1c(NS(=O)(=O)c2cccc(C(=O)NCc3ccncc3)c2)c(=O)n(-c2ccccc2)n1C | inactive |
| O=C(CCCc1ccccc1)N1CCN(c2ccc([N+](=O)[O-])cc2)CC1 | inactive |
| Cc1ccc(-c2nc3s/c(=C\c4ccco4)c(=O)n3n2)cc1 | inactive |
| O=C(NCC1CCCO1)c1cc(-c2ccco2)nc2ccccc12 (stereo not drawn) | inactive |
| CCCC(=O)Nc1cccc(-c2nc3ccccc3o2)c1 | inactive |
| CCn1c(SCC(=O)n2nc(C)cc2C)nnc1-c1ccc2c(c1)OCO2 | inactive |
| Cc1c(/C=N\NC(=O)c2csc3ccccc23)cnn1C | inactive |
| CN(CCOCCOc1ccc2ccccc2c1)Cc1ccccc1 | inactive |
| Cc1cc(NC(=O)c2cncc(Br)c2)no1 | inactive |
| O=C(O)c1cc(-c2ccc(N3CCOCC3)cc2)nn1-c1ccc(F)cc1F | inactive |
